Only some compounds are listed: those with a hit (about 9.1% of all), similar ones and a draw of the others.
D1 mod: allosteric modulators of human D1 dopamine receptor. B-score at 10 µM. P21728. hit rate 5.9% among 58,000. HEK293 D1, CRE-luciferase, dopamine EC30 potentiation; actives deviate in either direction;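 active means luminescence count or its row- and column-corrected plate score outside the 99.7% band of the plate's sample wells, on either side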
Target sequence (P21728 whole entry, looked up): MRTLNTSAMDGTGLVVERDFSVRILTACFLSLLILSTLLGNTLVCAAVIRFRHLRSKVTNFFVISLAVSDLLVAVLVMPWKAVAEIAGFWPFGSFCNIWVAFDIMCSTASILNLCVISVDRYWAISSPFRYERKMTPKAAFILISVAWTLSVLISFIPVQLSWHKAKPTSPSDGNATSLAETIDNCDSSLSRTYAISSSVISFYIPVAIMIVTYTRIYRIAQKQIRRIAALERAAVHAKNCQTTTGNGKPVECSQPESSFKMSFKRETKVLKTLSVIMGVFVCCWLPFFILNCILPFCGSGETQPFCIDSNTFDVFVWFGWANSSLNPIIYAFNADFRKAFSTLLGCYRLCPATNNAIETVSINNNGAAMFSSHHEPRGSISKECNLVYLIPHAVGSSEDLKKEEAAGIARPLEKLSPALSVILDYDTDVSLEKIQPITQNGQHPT
Htt clearance: compounds clearing mutant huntingtin protein | HeLa Exon1htt(103Q)mCFP, aggregate imaging; zero = plate's median compound well | inhibition, % at 1.5 µM | hit rate 0.42% among 47,000 | AID 853;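 active means inhibition of aggregate fluorescence above about 70%, also judged a hit by eye on the cell image, limit read from the data, passing the limit was not always enough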;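 further: cells exposed to compound for three days before fixation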
M1 antag: antagonists of rat M1 muscarinic receptor. B-score at 10 µM. CHO-M1 cells, Fluo-4 calcium, ACh EC80 antagonist mode; active compounds read low. hit rate 3.4% among 64,000;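 active means calcium fluorescence response, raw or row-and-column corrected B-score, differing from the plate sample mean either way at a set confidence level, mostly lower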
M1 agonist: activates the M1 muscarinic receptor; CHO-M1 cells, Fluo-4 calcium fluorescence, agonist mode; active compounds read high; B-score at 10 µM; hit rate 3% among 64,000;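 active means fluorescence rise, raw or as B-score row- and column-corrected plate score, outside the 99.7% band of its plate's samples, either direction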
M1 antag conf: M1 muscarinic receptor (rat) antagonism, confirmed. shares compounds with M1 antag. AID 677. CHO-M1 cells, Fluo-4 calcium, ACh EC80 antagonism; active compounds read low. hit rate 43% among 1,700. calcium response (max-min fluorescence) at 10 µM;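 active means calcium response below the same-plate mean of wells given acetylcholine alone at its 80%-effect dose, minus 3 SD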;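 further: raw fluorescence intensity difference in arbitrary instrument units and not normalized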
mGluR4 antag: acts on human mGluR4 in M1 antagonist selectivity test. shares compounds with M1 antag. CHO-mGluR4 calcium flux, Fluo-4 fluorescence, glutamate EC80; active compounds read low. fluorescence response (max-min) at 10 µM. hit rate 0.9% among 1,700. AID 678;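 active means fluorescence response below the plate's average for near-maximal glutamate wells, less 3 SD of those wells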;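 further: raw unnormalized fluorescence span taken in the window right after glutamate addition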
Starred values were filed as active, the others as inactive; · = no result shown.

SMILES	D1 mod	Htt clearance	M1 antag	M1 agonist	M1 antag conf	mGluR4 antag
Clc1ccccc1COc1ccccc1-c1nnco1	-1.31	-14.0	0.474	0.365	·	·
Cc1c(C(=O)N2CCCc3ccccc32)oc2ccc(S(=O)(=O)N3CCOCC3)cc12	0.105	-4.4	-2.21*	0.72	614	264
COc1ccccc1C1C(C#N)=C(N)Oc2cc(C)n(CCCn3ccnc3)c(=O)c21 (configuration not stated)	-0.108	25.3	-2.58*	-0.61	379*	201
Cn1nnc2cc(C(=O)N3CCC(c4ccccc4)C3)ccc21 (configuration not stated)	·	3.2	0.252	0.0353	·	·
Cc1ccc2cc3c(nc2c1)N(Cc1ccco1)CC3	0.403	-38.1	-1.31*	-0.665	319*	194
O=C(NC1CCCCCC1)C1CC(=O)N(Cc2ccccc2)C1 (configuration not stated)	0.0128	·	0.034	0.404	·	·
CCC(C)(C)n1nnnc1C(c1cc2cc(OC)ccc2[nH]c1=O)N1CCc2ccccc21 (configuration not stated)	0.0653	-53.9	-16.3*	0.229	486	198
CN(Cc1ccccc1)Cc1nc2c(c(=O)n(C)c(=O)n2C)n1Cc1ccc(F)cc1	-0.137	16.3	-2.57*	0.3	657	223
C=CCn1c(SCc2ccccc2C#N)nnc1-c1cc(Br)ccc1O	-1.67	5.9	-3.77*	1.39	330*	193
CC1(C)Nc2ccccc2N(CC(=O)N2CCCCC2)C1=O	0.00518	56.6	-1.26*	-0.064	687	237
O=C(Cn1cc2c(n1)CCCC2)N1CCc2ccccc21	-0.114	·	0.277	0.903	·	·
CC1CCCCN1CCNC(=O)C1CC(=O)N(c2ccc(F)c(Cl)c2)C1 (configuration not stated)	-1.62	-3.5	-1.64*	0.0809	440	168
CCOCCCn1c(=N)c(C(N)=S)cc2c(=O)n3cccc(C)c3nc21	-0.181	-38.9	-4.09*	-0.743	516	248
N#C/C(C(=O)c1ccccc1)=C1/CCCCCN1	0.0481	·	-2.43*	0.567	525	259
C=CCN(CC=C)c1nc2ccccc2nc1C(C#N)C(=O)OC(C)C (configuration not stated)	·	·	-0.911	0.212	·	·
O=C(Nn1c(=O)[nH]c2ccccc2c1=O)c1ccco1	·	8.9	·	·	·	·
COC(=O)c1ccccc1S(=O)(=O)Nc1ccc(OC)nc1	-0.0625	-9.8	0.189	-0.353	·	·
Oc1c(CN2CCN(c3ccccn3)CC2)cc(Cl)c2cccnc12	-1.45	·	-1.85*	-3.08	577	271
CCC(O)(CCN1CCCCC1)c1ccccc1 (configuration not stated)	-0.327	-17.6	-10.7*	0.354	111*	213
CN(C)c1ccc(C2C3C(=O)N(c4ccc(C(=O)O)cc4)C(=O)C3ON2c2ccccc2)cc1 (configuration not stated)	-3.29	-95.4	-2.47*	-0.444	15.3*	215
N#Cc1ccccc1Cn1c(=O)n(-c2ccc(CC(=O)NCc3ccco3)cc2)c(=O)c2sccc21	-0.216	·	0.212	-0.00987	·	·
O=C(O)C1CCCCC1C(=O)Nc1ccc(F)cc1F (configuration not stated)	·	2.4	·	·	·	·
CCOC(=O)N1CCN(C(=O)CN(c2ccccc2OC)S(=O)(=O)c2ccc(C)cc2)CC1	0.613	-23.4	-2.63*	0.0138	621	250
CCc1nnc(NC=C2C(=O)OC(C)(C)OC2=O)s1	-0.415	-54.2	-0.747	-0.437	·	·
CCCc1cc(=O)[nH]c(SCC(=O)c2cc(C)n(C)c2C)n1	·	-84.5	·	·	·	·
SMILES	D1 mod	Htt clearance	M1 antag	M1 agonist	M1 antag conf	mGluR4 antag
CC/C(C)=C1\SC(N2CCOCC2)=NC1=O	·	-25.9	·	·	·	·
Cn1c(C(=O)NC2CCCCC2)cc2sccc21	-0.517	·	-0.318	-0.193	·	·
Cc1ccc(-c2nnc3sc(-c4ccncc4)nn23)cc1	2.47	-45.9	-0.672	-0.144	·	·
C=CCSc1nc(N)c(C(=O)Nc2ccccc2C)cc1C(N)=O	-0.317	30.3	-3*	0.604	614	248
CCN(CC)C(=O)C1CC(=O)N(c2ccc(F)c(Cl)c2)C1 (configuration not stated)	-0.965	-52.5	-0.00642	0.0613	·	·
CN1CC(=O)NC1=NC(=O)c1ccc(Cl)c(S(=O)(=O)N2CCCCCC2)c1	0.455	-24.1	-0.463	-0.946	·	·
CCC(C)(C)n1nnnc1C(CC(C)C)N1CCC(C(N)=O)CC1 (configuration not stated)	0.474	·	0.431	-0.651	·	·
CCN(CC)CCCNC(=O)C1c2ccccc2Oc2ccccc21	0.226	·	-6.85*	0.0497	192*	255
N#C/C(=C1/CCCCCN1)c1nc2ccccc2[nH]1	2.35	27.4	-0.136	0.0118	·	·
CN(C)S(=O)(=O)n1cnc2ccccc21	-0.316	4.9	0.167	-0.164	·	·
Cc1ccc(C)c(N2CCN(S(=O)(=O)c3ccc4c(c3)OCCO4)CC2)c1	-0.358	35.2	-1*	-0.127	641	235
CC1CCCN(CCC(=O)c2ccc(Br)cc2)C1 (configuration not stated)	-0.38	·	-4.54*	-0.382	500	215
Cc1cc(Oc2ccccc2)nc2ccc(O)cc12	·	·	0.437	0.772	·	·
CCOC(=O)N1CCN(C(=O)c2oc3ccc(S(=O)(=O)N4CCCCCC4)cc3c2C)CC1	-0.741	·	-1.96*	-0.151	598	236
Cc1cc(C(=O)CSc2nnc(NCc3ccccc3)s2)c(C)n1C	0.131	·	-3.54*	-0.381	488	249
O=C(c1ccc(Br)o1)N1CCN(c2ccc3nnc(-c4ccccc4)n3n2)CC1	2.26	·	-6.41*	0.908	264*	225
Cn1c(=O)c2c(nc(SCCN3CCCCC3)n2Cc2ccccc2)n(C)c1=O	0.198	·	-4.67*	-1.11	246*	247
O=C(Nc1cccc(Cl)c1)c1cnn2cccnc12	1.57	45.0	0.431	-0.375	·	·
O=C(OCc1c(Cl)cccc1Cl)c1cccnc1	·	-58.6	0.547	-0.678	·	·
CN1C(=O)c2c(sc3c2CCCC3)NC1c1ccccc1O (configuration not stated)	-0.511	·	-2.68*	-0.461	554	205
CCOc1ccccc1C1CC(c2ccc(F)cc2)Nc2nc(N)nn21 (configuration not stated)	0.261	7.4	-0.174	-1.47	·	·
O=C(CN(CCc1ccccc1)C(=O)CNS(=O)(=O)c1ccc(F)cc1)NCC1CCCO1 (configuration not stated)	-0.345	-23.1	-2.32*	0.0743	642	238
O=C1CC(c2ccc(Cl)c(Cl)c2)CC(O)=C1C=NCCN1CCNCC1 (configuration not stated)	-1.45	·	-13.2*	0.208	173*	238
CN1C(=O)C2ON(c3ccccc3)C(c3cccs3)C2C1=O (configuration not stated)	-1.39	·	-2.67*	-0.0205	575	224
CCCc1cc(=O)[nH]c(SCC(=O)c2cc(C)n(CCOC)c2C)n1	0.463	·	-3.61*	0.0824	537	198
CCOC(=O)c1c(C)n(C)c2ccc(OC)c(NC(=O)CN3CCN(C(=O)c4ccco4)CC3)c12	0.654	·	0.0849	-0.201	·	·
CCOC(=O)CSc1nnc(CNC(=O)c2ccc(S(=O)(=O)N3CCCC3)cc2)n1C	-0.00315	45.8	-1.23*	1.35	426	204
COc1cccc(NC(=O)c2oc3ccccc3c2NC(=O)C(C)(C)C)c1	-1.48	·	-3.82*	-0.334	700	243
CC(C)Cn1c(Br)nc2c1c(=O)n(CCC#N)c(=O)n2C	-0.393	-18.9	-0.211	0.169	·	·
